# Test results reported in publication PMC4336329 (PLoS ONE, 2015).
# In all, about 310,000 compounds went through this assay and about 14,000 (4.5%) showed an effect of 50% or more. Effects have a minus sign here. The list comes from a sample in which strong results are over-represented; it also holds similar structures and randomly drawn compounds.
# Molecular target: human ether-à-go-go-related gene (hERG) potassium channel (human, UniProt Q12809)
# Assay: primary screen, population patch clamp on CHO cells stably expressing hERG; higher = less effect of the substance
# 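Also: peak tail current of the secondary pulse compared with the same well before compound.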
# Chain of human ether-à-go-go-related gene (hERG) potassium channel (Q12809 whole entry, looked up): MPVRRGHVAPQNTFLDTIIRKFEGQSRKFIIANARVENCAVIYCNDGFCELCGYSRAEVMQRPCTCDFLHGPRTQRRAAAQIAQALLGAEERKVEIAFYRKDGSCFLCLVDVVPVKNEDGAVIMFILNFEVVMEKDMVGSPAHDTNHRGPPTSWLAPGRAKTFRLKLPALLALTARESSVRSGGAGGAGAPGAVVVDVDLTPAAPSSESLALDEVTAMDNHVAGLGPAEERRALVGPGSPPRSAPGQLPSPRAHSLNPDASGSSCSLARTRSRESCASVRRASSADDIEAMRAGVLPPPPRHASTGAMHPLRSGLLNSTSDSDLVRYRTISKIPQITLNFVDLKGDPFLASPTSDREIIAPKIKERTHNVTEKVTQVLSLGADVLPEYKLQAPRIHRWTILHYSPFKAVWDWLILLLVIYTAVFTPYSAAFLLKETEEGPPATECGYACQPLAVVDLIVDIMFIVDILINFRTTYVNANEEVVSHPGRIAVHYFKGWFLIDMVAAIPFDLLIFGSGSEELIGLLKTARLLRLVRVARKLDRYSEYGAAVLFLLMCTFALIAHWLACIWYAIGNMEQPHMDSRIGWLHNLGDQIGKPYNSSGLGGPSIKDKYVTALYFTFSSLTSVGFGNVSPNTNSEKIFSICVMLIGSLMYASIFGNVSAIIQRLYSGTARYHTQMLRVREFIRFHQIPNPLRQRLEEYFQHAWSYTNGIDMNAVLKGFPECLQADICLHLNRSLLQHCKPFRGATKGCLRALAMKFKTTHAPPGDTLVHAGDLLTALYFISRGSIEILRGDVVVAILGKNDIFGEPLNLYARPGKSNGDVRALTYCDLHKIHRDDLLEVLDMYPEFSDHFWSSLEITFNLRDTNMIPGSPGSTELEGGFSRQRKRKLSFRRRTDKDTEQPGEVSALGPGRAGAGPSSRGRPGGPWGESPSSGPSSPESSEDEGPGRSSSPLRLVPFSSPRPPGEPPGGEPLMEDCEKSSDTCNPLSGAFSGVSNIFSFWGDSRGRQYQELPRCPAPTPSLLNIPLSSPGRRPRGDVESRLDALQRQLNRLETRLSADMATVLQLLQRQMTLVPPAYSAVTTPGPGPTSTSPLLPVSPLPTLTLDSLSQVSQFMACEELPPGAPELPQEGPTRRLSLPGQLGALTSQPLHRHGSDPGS
row,SMILES,"hERG current change (%, negative = inhibition) at 10uM"
1,Cc1ccc(NC(=O)CN2c3cccc4cccc(c34)S2(=O)=O)cc1S(=O)(=O)N1CCOCC1,0.358%
2,OC(CNCc1ccccc1)(c1ccc(F)cc1)c1ccc(F)cc1,-38.1%
3,CN(CCCN1CCOCC1)C(=O)c1cc(COc2c(F)cccc2F)on1,2.44%
4,Cc1ccc(-c2c[n+](CC(=O)Nc3ccc(C)cc3C)c3n2CCC3)cc1.[Cl-],-30.8%
5,Cc1cc(C)cc(NC(=O)C(NCC2CCCO2)c2ccccc2)c1.O=C(O)C(=O)O (stereo not drawn),-35.5%
6,C=CCn1c(=O)c2c(nc3n2CCCN3CCc2ccc(OC)c(OC)c2)n(C)c1=O,-79.6%
7,O=C(NC(=S)N1CCN(c2ccc([N+](=O)[O-])cc2)CC1)c1ccccc1,0.58%
8,O=C(c1ccc(F)cc1)C1CCN(Cc2cn[nH]c2-c2ccccc2)CC1,-78.8%
9,O=C(/C=C/c1cccc([N+](=O)[O-])c1)N1CCN(c2ccccn2)CC1,-41.2%
10,CCCc1cc(C(=O)N2CCCC(N3CCN(c4ccccc4C)CC3)C2)n(C)n1 (stereo not drawn),-35.8%
11,O=C1Nc2ccccc2C1(O)c1ccccc1O (stereo not drawn),34.6%
12,CCOc1ccc2[nH]c(=O)c(C(c3nnnn3C3CCCCC3)N3CCN(CC)CC3)cc2c1 (stereo not drawn),-40.3%
13,Cc1cc(=O)c(C(=O)O)nn1-c1ccccc1,5.86%
14,CC1Cc2ccccc2N1S(=O)(=O)c1cccc(C(=O)NCc2ccncc2)c1 (stereo not drawn),-34.9%
15,COc1ccc2nc(C)cc(Nc3ccc(C(=O)O)cc3)c2c1,39.5%
16,CCn1nnnc1SCC(=O)c1ccc(NC(C)=O)cc1,0.37%
17,CCn1c(CNc2ccc(F)cc2)nnc1SCC(=O)OC1CCCCC1,-51.7%
18,Cl.O=C(CN1CCCCC1)Nc1cccc(Cl)c1,-28.8%
19,O=C(CN1CCC(c2nc3ccccc3s2)CC1)NCc1cccs1,-37.2%
20,O=C(NCc1ccccc1)c1cc(S(=O)(=O)N2CCCCC2)ccc1N1CCOCC1,-20.1%
21,Cc1nc2cc(NCc3nc4ccccc4n3Cc3ccccc3)ccc2n1C,-82%

row,SMILES,"hERG current change (%, negative = inhibition) at 10uM"
1,N#CCCNC(=O)Cn1c(COc2ccc(Cl)cc2)nc2ccccc21,-24.5%
2,O=C(NC(=S)N1CCN(c2ccc([N+](=O)[O-])cc2)CC1)c1ccc(F)cc1,-58.5%
3,O=C(OCn1ncc(Cl)c(Cl)c1=O)c1ccc(F)cc1,-3.74%
4,Cl.Fc1ccc2c(c1)nnn2C1CCN(Cc2nnnn2CCc2ccccc2)CC1,-61.3%
5,COc1ccc(N2CCN(CC(O)COC(C)(C)C)CC2)cc1.O=C(O)C(=O)O (stereo not drawn),10.2%
6,CCC1CCCCN1CCCNC(=O)CC1Oc2ccc(C)cc2NC1=O (stereo not drawn),-7.95%
7,CCOC(=O)C1CCN(S(=O)(=O)c2cccc(-c3cn4ccccc4n3)c2)CC1,-60.4%
8,O=C(N=C1c2ccccc2CN1c1ccccc1)c1cccc([N+](=O)[O-])c1,-1.72%
9,CCOC(=O)COc1ccc(N)cc1CC(NC(C)=O)(C(=O)OCC)C(=O)OCC,-72.7%
10,O=C(COC(=O)c1cccc(S(=O)(=O)N2CCOCC2)c1)Nc1ncc(Cl)cc1Cl,-13.4%
11,CCn1c(SCC(=O)Nc2cccc(C)c2)nc2nc3c(cc2c1=O)COC(C)(C)C3,-23.1%
12,COc1ccccc1NC(=O)c1cc(C(=O)O)ccc1C(=O)O,20.4%
13,COc1ccc(C2CC(c3cccs3)=NN2C(=O)CSc2nc(=O)n3ccc(C)cc3n2)cc1 (stereo not drawn),-65.4%
14,CO/N=C/c1ccc(N2CCN(C(=O)c3ccc(C)cc3)CC2)c([N+](=O)[O-])c1,-74.9%
15,COc1cc(/C=N/Nc2nc(Nc3ccccc3)nc(N3CCOCC3)n2)ccc1OC(=O)c1ccco1,13.6%
16,CCCn1c2ccc(C)cc2c2nnc(SCCN3CCOCC3)nc21,-32.5%
17,Cc1ccc(CCNC(=O)c2ccc3nc4ccccc4c(=O)n3c2)cc1,6.08%
18,COc1ccc(Nc2cc(C)nc3ccc(OC)cc23)cc1,-52.3%
19,O=C(O)CCCNC(=O)Cc1ccccc1,5.08%
20,Cc1oc(-c2ccc(Cl)cc2)nc1CS(=O)CC(=O)NCc1ccccn1 (stereo not drawn),-10.7%
21,C/C(=N\NC(=O)c1nnn(-c2nonc2N)c1-c1ccc2c(c1)OCO2)c1cccs1,5.22%

row,SMILES,"hERG current change (%, negative = inhibition) at 10uM"
1,CCCCn1c(Nc2ccccc2)nc2ccccc21,24.7%
2,O=C(CSc1nnc(-c2cccnc2)n1Cc1ccco1)c1ccc2ccccc2c1,-45.6%
3,CN(C)CCCNC(=O)c1cc(C(=O)c2ccccc2F)c[nH]1,1.23%
4,Cn1c(CSCc2ccc(Cl)cc2)nnc1SCC(=O)Nc1nc2ccccc2s1,9.45%
5,CCOC(=O)c1ccc(NC(=S)N2CCC(O)CC2)cc1,18%
6,CN(C)CCCN(C(=O)CCSc1ccccc1)c1nc2cc3c(cc2s1)OCO3.Cl,-48.2%
7,CC(=O)c1ccc(-n2c(CCC(=O)O)ccc2-c2cccs2)cc1,-0.766%
8,COc1cc(C(=O)NCC(=O)N/N=C/c2c(C)[nH]c3ccccc23)cc(OC)c1OC,15.7%
9,CC(C)(C)NCc1cc(Br)ccc1OC1CCCC1.Cl,-53.8%
10,COc1ccc(N2CCN(Cc3nc4cc(Cl)ccc4c(=O)[nH]3)CC2)cc1,13.4%
11,NC(=O)C1CCCN(Cc2ccc(Cl)cc2)C1 (stereo not drawn),0.421%
12,Cc1cc(NC(=O)CSc2nc(CC(C)(C)C)nc3c2c(=O)n(C)c(=O)n3C)no1,4.05%
13,Cc1ccc(NC(=O)CNC(=O)c2ccc3c(c2)OCO3)nc1,1.63%
14,CCN(CC)S(=O)(=O)c1ccc(/C=C/C(=O)Nc2c(C)n(C)n(-c3ccccc3)c2=O)cc1,19.4%
15,Cc1ccc(S(=O)(=O)Nc2ccc(-n3c(C)nc4ccccc4c3=O)cc2)cc1,-49.4%
16,Cc1ccccc1C(=O)c1cccn1CC(=O)NCCCN1CCCCC1,-41.9%
17,Cc1noc(C)c1C(=O)Nc1nc2ccc(S(C)(=O)=O)cc2s1,2.86%
18,COc1ccc(CCNC(=O)Cn2nc([N+](=O)[O-])c(Br)c2C)cc1OC,-0.503%
19,CC1CCN(CC(O)COC2CC(C)CC(C)(C)C2)CC1.Cl (stereo not drawn),-54.5%
20,Cc1cc(C)nc(SCC(=O)Nc2ncc3c(n2)CC(C)(C)CC3=O)n1,-13.1%
21,COCCNC(=O)c1ccc(CS(=O)(=O)c2ccc(OC)cc2)o1,-0.154%

row,SMILES,"hERG current change (%, negative = inhibition) at 10uM"
1,Cc1cc(NC(=O)c2ccccc2)sc1C,5.55%
2,CNC(=O)NC(=O)COC(=O)c1cccc(S(=O)(=O)N2CC3(C)CC2CC(C)(C)C3)c1 (stereo not drawn),-14.4%
3,C=CCc1cccc(C2Nc3ccccc3C(=O)N2O)c1O (stereo not drawn),7.52%
4,O=C1CC2(CCCC2)C(=O)N1CN1CCN(S(=O)(=O)c2ccc(Cl)c(Cl)c2)CC1,3.53%
5,Cc1ccc2nc(NC(=O)c3ccc(-c4nc5ccccc5s4)s3)sc2c1,0.614%
6,N#Cc1ccc(N2CCNCC2)c(F)c1,-69%
7,CC(=O)Nc1ccc(NC(=O)c2ccc(COc3ccccc3Br)o2)cc1,17.1%
8,COc1ccc(CCNC(=O)C2CCN(C(=O)c3cccc(Cl)c3)CC2)cc1OC,11.5%
9,CCC(C(=O)N1CCN(c2ncccn2)CC1)c1ccccc1 (stereo not drawn),-0.742%
10,CC(C)C(c1nnnn1Cc1ccc(F)cc1)N1CCN(C2CCCCC2)CC1 (stereo not drawn),-61.3%
11,CSCCCNC(=O)c1ccccc1OC1CCN(S(C)(=O)=O)CC1,1.38%
12,NS(=O)(=O)c1cccc(-n2cnnn2)c1,-6.93%
13,COc1ccccc1NC(=O)CSc1nnc(-c2ccccn2)n1Cc1ccco1,-9.97%
14,Cc1csc(NC(=O)CSc2nnc(Cc3cccn3C)n2CCc2ccccc2)n1,-4.35%
15,COc1ccccc1N1CCN(Cc2ccc(F)cc2)CC1,-14.7%
16,COC(=O)c1[nH]c(C)c(/C(O)=C2\C(=O)C(=O)N(CCN(C)C)C2c2cccs2)c1C (stereo not drawn),16.9%
17,Cc1nn(S(=O)(=O)c2cccc([N+](=O)[O-])c2)c(C)c1Br,10.7%
18,Cn1nc(-c2ccccc2)c2nc3ccccc3nc21,-5.31%
19,CC(=O)OCCn1c(=O)c2cc3c(=O)n(CCOC(C)=O)c(=O)c3cc2c1=O,-4.39%
20,CC(C)CCNC(=O)c1ccc2c(c1)ncn2C1CCCC1,-54.8%
21,C#CCOCCOCCOCCNc1nc(N2CCOCC2)nc(N2CCN(C(=O)[C@H]([C@@H](C)CC)n3cc(CCC[NH+]=C(N)N)nn3)CC2)n1.[Cl-],-0.117%
